From PubChem BioAssay
Where “and” joins values, the source holds several entries; their conditions need not be identical. Equal entries are not always repeated. Calls of active or inactive are those of the source. Unless noted, no stated cut-off is given here; in the data, active means parasite load remaining mostly below about 12% (no sharp cut-off); inactive means mostly above about 10%.

Legend:
[1] = P. berghei load reduction in hepatocytes – cell-based, HepG2, luciferase luminescence, HepG2 viability, primary screen (AID 624349);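 further: 100% = mean of DMSO negative control wells on the same plate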; details: P. berghei liver stage in HepG2, luciferase luminescence, concentration not given here; parasite load remaining: stronger effect = lower value; viability: measured here: HepG2 viability without parasites
[2] = system: Hepatitis C virus NS3 helicase; assay: blockers of NS3h binding to ssDNA – biochemical, fluorescence polarization, LOPAC1280 library, primary screen (AID 687035; in the data active means inhibition above about 37%); details: Purified HCV NS3 helicase, Cy5-dT15 ssDNA binding fluorescence polarization; stronger effect = higher value; concentration not given here
[3] = compounds altering Cy5-DNA-NS3h complex signal – biochemical, LOPAC1280, artefact control for HCV NS3 helicase inhibitor project (AID 687037; call rule not given here); details: Cy5-DNA-NS3h complex fluorescence interference counterscreen
[4] = Wnt pathway potentiators raising nuclear beta-catenin – imaging, WNT3A-conditioned medium, mouse C2C12, NPC library, primary screen (AID 1117326; in the data active means nuclear beta-catenin stimulation mostly above about 4.2%, no sharp cut-off; inactive means mostly below about 10%); details: stronger effect = higher value
[5] = stimulators of insulin release from INS-1E, primary screen, cell-based, 5 mM glucose, NPC library (AID 1117329;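 active means compound raises insulin release from rat beta cells at 5 mM glucose, no numeric limit stated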); details: rat INS-1E insulin secretion, at 10 µM, stronger effect = higher value
[6] = growth inhibition of GSK3B-pretreated HCT116 cells – cell-based, CellTiter-Glo, 0.2 to 20 µM (AID 1117336;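 active means compounds lowering colon cancer cell viability after pretreatment blocking the GSK3B kinase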); details: HCT116 viability after GSK3B inhibitor, at 20 µM, stronger effect = higher value
[7] = inhibition of endothelial tube formation, primary screen, imaging, VEGF stimulated, CD31 staining, tube area, NPC library (AID 1117340;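 active means compound that reduces growth-factor-driven endothelial tube area in a mixed cell culture, no cutoff stated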); details: VEGF-stimulated ADSC/ECFC co-culture, at 10 µM, stronger effect = higher value
[8] = GLP1 release stimulators, primary, NCI-H716, NPC library (AID 1117341;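 active means compound raises GLP1 secretion from the human gut endocrine cells, with no numeric limit stated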); details: NCI-H716 cells, at 10 µM, stronger effect = higher value
[9] = HCT116 colon cancer cell growth inhibition, primary screen, CellTiter-Glo luminescence, NPC library (AID 1117342;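 active means compounds that lower survival of HCT116 colon cancer cells in the luminescence readout, no numeric limit stated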); details: at 20 µM (top of the series)
[10] = reduced SW480 viability measured with CellTiter-Glo, NPC library, primary (AID 1117343;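 active means compounds that lower viability of the colon cancer cells in the luminescence readout, with no numeric limit stated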); details: CellTiter-Glo luminescence; at 20 µM (top of the series)
[11] = NPC library primary testing for decreased DLD-1 cell viability via CellTiter-Glo (AID 1117346;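 active means compounds that lower survival of DLD-1 colon cancer cells in the luminescence readout, no cutoff given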); details: DLD-1 viability, CellTiter-Glo luminescence; at 20 µM (top of the series)
[12] = molecular target: 6-phosphogluconate dehydrogenase, decarboxylating (Homo sapiens) (UniProt P52209); assay: inhibition of human phosphogluconate dehydrogenase – biochemical, recombinant enzyme, NADPH absorbance, primary screen (AID 1159550;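 active means at least 20% inhibition of 6-phosphogluconate dehydrogenase activity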); details: recombinant 6PGD, NADPH absorbance 341 nm; at 10 µM; stronger effect = higher value
Chain of 6-phosphogluconate dehydrogenase, decarboxylating (Homo sapiens) (P52209 whole entry, looked up): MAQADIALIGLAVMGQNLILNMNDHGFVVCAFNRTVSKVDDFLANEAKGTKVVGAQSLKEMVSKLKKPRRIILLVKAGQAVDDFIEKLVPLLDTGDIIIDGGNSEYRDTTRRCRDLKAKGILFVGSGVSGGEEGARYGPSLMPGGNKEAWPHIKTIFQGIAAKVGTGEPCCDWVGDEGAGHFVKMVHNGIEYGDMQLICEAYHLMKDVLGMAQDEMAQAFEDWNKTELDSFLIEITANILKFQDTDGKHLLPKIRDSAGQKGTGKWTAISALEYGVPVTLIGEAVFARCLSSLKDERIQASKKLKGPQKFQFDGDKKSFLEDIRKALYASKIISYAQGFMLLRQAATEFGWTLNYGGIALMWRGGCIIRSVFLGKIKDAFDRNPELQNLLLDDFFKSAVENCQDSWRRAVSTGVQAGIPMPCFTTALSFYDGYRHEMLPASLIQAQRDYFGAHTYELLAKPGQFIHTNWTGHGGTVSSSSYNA

CN(C)CCCN1c2ccccc2Sc2ccccc21
inactive: parasite load remaining [1] 72.2% and 44.2% and 20.3% | inhibition [2] -9% | fluorescence ratio (interference) [3] 0.9 | nuclear beta-catenin stimulation ([4]; at 10 µM) 2.1% | insulin secretion stimulation [5] 14.5% | viability decrease [6] -76.1% | tube area decrease [7] 12.3% | GLP1 secretion stimulation [8] 9.2% | inhibition of viability [9] 39.3% | viability decrease (inhibition) [11] 14.3% | inhibition [12] 6.03%
85.1% and 62.8% and 90.9%: viability [1]
active: viability decrease (inhibition) [10] 95.8%
1.6%: nuclear beta-catenin stimulation ([4]; stimulation, at 2 µM)

CC1(C)NC(=O)N(c2ccc([N+](=O)[O-])c(C(F)(F)F)c2)C1=O
inactive: parasite load remaining [1] 54.2% and 50.4% and 7.05% | inhibition [2] -2% | fluorescence ratio (interference) [3] 1 | nuclear beta-catenin stimulation ([4]; at 10 µM) -0.3% | insulin secretion stimulation [5] 0.7% | viability decrease [6] -16.7% | tube area decrease [7] 6.9% | GLP1 secretion stimulation [8] -1.4% | inhibition of viability [9] 8.8% | viability decrease (inhibition) [10] 18.3% | viability decrease (inhibition) [11] -16.7% | inhibition [12] 9.97%
2.1%: nuclear beta-catenin stimulation ([4]; stimulation, at 2 µM)
92.2% and 99% and 125%: viability [1]

Cc1cc(N)c2ccccc2[n+]1CCCCCCCCCC[n+]1c(C)cc(N)c2ccccc21
active: viability decrease [6] 85.5% | tube area decrease [7] 106% | inhibition of viability [9] 74.9% | viability decrease (inhibition) [10] 83% | viability decrease (inhibition) [11] 85.1%
-0.1%: nuclear beta-catenin stimulation ([4]; stimulation, at 2 µM)
inactive: parasite load remaining [1] 4.91% and -3.56% and 27.5% | inhibition [2] 2% | fluorescence ratio (interference) [3] 0.9 | nuclear beta-catenin stimulation ([4]; at 10 µM) 25% | insulin secretion stimulation [5] -0.4% | GLP1 secretion stimulation [8] -0.6% | inhibition [12] 4.29%
97.2% and 73.1% and 69.2%: viability [1]

C=CC(N)CCC(=O)O (stereo not drawn)
inactive: parasite load remaining [1] 117% and 83.3% and 20.7% | inhibition [2] 0% | fluorescence ratio (interference) [3] 1 | nuclear beta-catenin stimulation ([4]; at 10 µM) 1.7% | insulin secretion stimulation [5] 1.4% | viability decrease [6] -25.5% | tube area decrease [7] -14.9% | GLP1 secretion stimulation [8] -0.9% | inhibition of viability [9] 10.9% | viability decrease (inhibition) [10] -15.3% | viability decrease (inhibition) [11] -6.8% | inhibition [12] -0.693%
112% and 77.9% and 99.3%: viability [1]
0.5%: nuclear beta-catenin stimulation ([4]; stimulation, at 2 µM)

O=C1CCc2cc(OCCCCc3nnnn3C3CCCCC3)ccc2N1
1%: nuclear beta-catenin stimulation ([4]; stimulation, at 2 µM)
104% and 87.2% and 96.2%: viability [1]
inactive: parasite load remaining [1] 56.8% and 129% and 31.4% | inhibition [2] -1% | fluorescence ratio (interference) [3] 1 | nuclear beta-catenin stimulation ([4]; at 10 µM) 1.1% | insulin secretion stimulation [5] -1.5% | viability decrease [6] -19.3% | tube area decrease [7] 0.2% | GLP1 secretion stimulation [8] -1.1% | inhibition of viability [9] -0.27% | viability decrease (inhibition) [10] 36.4% | viability decrease (inhibition) [11] -12.1% | inhibition [12] 1.01%

CO[C@@]1(NC(=O)C(C(=O)O)c2ccc(O)cc2)C(=O)N2C(C(=O)O)=C(CSc3nnnn3C)CO[C@@H]21 (stereo partly drawn)
-0.2%: nuclear beta-catenin stimulation ([4]; stimulation, at 2 µM)
77.5% and 90.5%: viability [1]
inactive: parasite load remaining [1] 95.7% and 71.7% | nuclear beta-catenin stimulation ([4]; at 10 µM) 1.6% | insulin secretion stimulation [5] -0.4% | viability decrease [6] 23.9% | tube area decrease [7] 10.2% | GLP1 secretion stimulation [8] 1.3% | inhibition of viability [9] 2.9% | viability decrease (inhibition) [10] 25.1% | viability decrease (inhibition) [11] -26% | inhibition [12] 3.95%

C[n+]1cc2c3c(ccc2c2ccc4cc5c(cc4c21)OCO5)OCO3
1.3%: nuclear beta-catenin stimulation ([4]; stimulation, at 2 µM)
inactive: parasite load remaining [1] -0.155% and -0.085% | inhibition [2] -2% | fluorescence ratio (interference) [3] 1 | nuclear beta-catenin stimulation ([4]; at 10 µM) 32.4% | insulin secretion stimulation [5] -3.7% | inhibition [12] 11.1%
0.535% and 0%: viability [1]
active: viability decrease [6] 99.8% | tube area decrease [7] 104% | GLP1 secretion stimulation [8] 27.5% | inhibition of viability [9] 102% | viability decrease (inhibition) [10] 141% | viability decrease (inhibition) [11] 105%

COC(=O)[C@@H]1[C@H]2C[C@H]3c4[nH]c5ccccc5c4CCN3C[C@@H]2CC[C@@H]1O
0.4%: nuclear beta-catenin stimulation ([4]; stimulation, at 2 µM)
101% and 81.3% and 96.5%: viability [1]
inactive: parasite load remaining [1] 80.6% and 73.2% and 41.3% | inhibition [2] 0% | fluorescence ratio (interference) [3] 1.1 | nuclear beta-catenin stimulation ([4]; at 10 µM) 1% | insulin secretion stimulation [5] 1.1% | viability decrease [6] -73.5% | tube area decrease [7] 10.7% | GLP1 secretion stimulation [8] -0.7% | inhibition of viability [9] 13.8% | viability decrease (inhibition) [10] 18.3% | viability decrease (inhibition) [11] -9.4% | inhibition [12] 2.13%

C=Cc1c(C)c2cc3[nH]c(cc4nc(cc5nc(cc1[nH]2)C(C)=C5CCC(=O)O)C(CCC(=O)O)=C4C)c(C)c3C=C
65.3%: viability [1]
0.1%: nuclear beta-catenin stimulation ([4]; stimulation, at 2 µM)
inactive: parasite load remaining [1] 108% | nuclear beta-catenin stimulation ([4]; at 10 µM) -3.7% | insulin secretion stimulation [5] -1.6% | viability decrease [6] 37.8% | tube area decrease [7] -597% | inhibition [12] 16.8%
active: inhibition [2] 140% | fluorescence ratio (interference) [3] 2 | GLP1 secretion stimulation [8] 117% | inhibition of viability [9] 73.5% | viability decrease (inhibition) [10] 120% | viability decrease (inhibition) [11] 93%

C[C@]12C=CC(=O)C=C1CC[C@H]1[C@@H]3C[C@@H](O)[C@](O)(C(=O)CO)[C@@]3(C)C[C@H](O)[C@@]12F
-0.2%: nuclear beta-catenin stimulation ([4]; stimulation, at 2 µM)
105% and 93.7% and 75%: viability [1]
inactive: parasite load remaining [1] 59.1% and 78.5% and 29.4% | inhibition [2] -2% | fluorescence ratio (interference) [3] 1 | nuclear beta-catenin stimulation ([4]; at 10 µM) -1.1% | insulin secretion stimulation [5] -0.5% | viability decrease [6] 8.2% | tube area decrease [7] -16.1% | GLP1 secretion stimulation [8] -3.1% | inhibition of viability [9] 11% | viability decrease (inhibition) [10] 13.3% | viability decrease (inhibition) [11] 14.8% | inhibition [12] -17.6%
